In PubChem BioAssay (NCATS):
Results filed as inconclusive are left out. Activity calls are given as the source filed them. Unless noted, calls come from the whole dose curve.

How the values were obtained:
[1] = Primary qHTS for Huh7 cytotoxicity: counterscreen for inhibitors of MERS-S pseudotyped particle cell entry (AID 1479147)
[2] = Primary qHTS for Vero E6 cytotoxicity: counterscreen for inhibitors of SARS-S pseudo-typed particle cell entry (AID 1479150)
[3] = Primary qHTS for inhibitors of MERS-S pseudo-typed particle cell entry (AID 1479149); note: nearly all actives have a fitted effect of over 60% in size
[4] = Cytotoxicity counterscreen for inhibitors of SARS-CoV-2 cell entry (AID 1645845); note: nearly all actives have a fitted effect of over 50% in size
Method in brief: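 HEK293-ACE2 cells (Expi293F stably expressing human ACE2) seeded overnight, then compound for 1 h plus 48 h at 37C. Viability as ATP content by luminescence; normalized to wells with cells and media-only wells.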

[5] = Primary qHTS for inhibitors of La Crosse Virus (LACV) - induced cell death in SH-SY5Y cells (AID 1508616; active = well fitted curve in the direction sought with a large enough effect; an effect the other way counts as inactive or inconclusive;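 note: top concentration of the series differs between compounds; higher means more rescue of cells from virus-induced death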)
Method in brief: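 Luminescent ATP readout (ATPLite 1step, 5 min room temperature) measured rescue from LACV-induced death after 6 days of infection at 0.01 MOI; normalized to infected DMSO wells and uninfected DMSO wells.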

[6] = target: Calcium and integrin-binding protein 1 (Homo sapiens) (UniProt Q99828); experiment: Validation qHTS for Identification of Calcium Integrin Binding protein 1 (CIB1) Competitor (AID 1508618; active = well fitted curve in the direction sought with a large enough effect; an effect the other way counts as inactive or inconclusive)
Method in brief: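 CIB1-GST (1 uM final) in 5 mM HEPES pH 7.4, 125 mM NaCl, 5 mM CaCl2, 0.01% Tween20 was preincubated 15 min at room temperature with compound (up to 114 uM), then FITC-alphaIIb peptide (100 nM) added for 15 min; fluorescence polarization read.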

[7] = target: Calcium and integrin-binding protein 1 (Homo sapiens) (UniProt Q99828); experiment: Primary qHTS for Identification of Calcium Integrin Binding Protein 1 (CIB1) Competitor (AID 1508620; active = well fitted curve in the direction sought with a large enough effect; an effect the other way counts as inactive or inconclusive;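 note: GST tagged CIB1 binding a fluorescein labelled alphaIIb integrin peptide tracer; top concentration of the series differs between compounds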)
Method in brief: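 Fluorescence polarization competition: GST-tagged CIB1 (1 uM final) preincubated with compound 15 min at room temperature, then FITC-labelled alphaIIb peptide (100 nM final) added. After 15 min at room temperature, polarization read at Ex 480/Em 540.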

[8] = Primary qHTS for small molecule stabilizers of the endoplasmic reticulum resident proteome: Secreted ER Calcium Modulated Protein (SERCaMP) assay (AID 1508630; active = well fitted curve in the direction sought with a large enough effect; an effect the other way counts as inactive or inconclusive)
Method in brief: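 GLuc-SERCaMP-expressing SH-SY5Y cells, pretreated 16 h with compound, are challenged with thapsigargin to empty ER calcium stores; after 4 h, coelenterazine is added directly to the medium and luminescence is imaged.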

[9] = A High-Content qHTS Against Drug Library for the Identification of Small Molecules that Inhibit DYT1 Early Onset Primary Dystonia-Associated Cell Pathology (AID 1645839); note: series mostly up to about 46 µM
Method in brief: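 Flp-In T-REx 293 cells with tetracycline-inducible EGFP-delE hTOR1A (WT EGFP-hTOR1A as reference), 800 cells/well; compound added with tetracycline, 48 h at 37 C. Fixed, permeabilized cells imaged; %pathology (punctate TorsinA) primary, cell count counterscreen.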

[10] = target: Cytochrome P450 2D6 (Homo sapiens) (UniProt P10635); experiment: Cytochrome P450 family 2 subfamily D member 6 (CYP2D6) small molecule antagonists: luciferase biochemical (cell-free) qHTS assay (AID 1645840; active = well fitted curve in the direction sought with a large enough effect in the repeat runs; an effect the other way counts as inactive or inconclusive; note: nearly all actives have a fitted effect of over 55% in size; note: potency is the fitted concentration of half-maximal effect)
Method in brief: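 P450-Glo luminescent screen: recombinant CYP2D6 enzyme–proluciferin substrate mix preincubated with compound 10 min at room temperature, then NADPH regeneration added for 1 h at room temperature. Detection reagent added for 20 min; luciferin light read as relative luminescence units.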

[11] = target: Cytochrome P450 2C9 (Homo sapiens) (UniProt P11712); experiment: Cytochrome P450 family 2 subfamily C member 9 (CYP2C9) small molecule antagonists: luciferase biochemical (cell-free) qHTS assay (AID 1645842; active = well fitted curve in the direction sought with a large enough effect in the repeat runs; an effect the other way counts as inactive or inconclusive; note: nearly all actives have a fitted effect of over 55% in size; note: potency is the fitted concentration of half-maximal effect)
Method in brief: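 Luminescence, after 20 min with luciferin detection reagent, reflected CYP2C9 turnover during a 1 h NADPH-driven reaction at 37C. Enzyme-substrate mix contained 0.4% bovine serum albumin and was preincubated with compound 10 min at room temperature.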

[12] = Confirmatory qHTS to identify inhibitors of SARS-CoV-2 cell entry (AID 1645844); note: potency is the fitted concentration of half-maximal effect; nearly all actives have a fitted effect of over 45% in size
Method in brief: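 HEK293-ACE2 cells were pretreated 1 h with compound, then infected with MLV-based pseudoparticles bearing C-terminally truncated Wuhan-Hu-1 spike for 48 h at 37C; luciferase luminescence normalized to spike PP and bald PP wells.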

[13] = Confirmatory qHTS for VERO E6 Cytotoxicity Assay: Counterscreen for SARS-CoV-2 CPE Assay (AID 1508605); note: series mostly up to about 20 µM; nearly all actives have a fitted effect of over 60% in size
[14] = Confirmatory qHTS for activators (rescue) of SARS-CoV-2 Cytopathic Effect (CPE) (AID 1508606); note: potency is the fitted concentration of half-maximal effect; nearly all actives have a fitted effect of over 70% in size

Measured: Potency

Chain of Cytochrome P450 2D6 (Homo sapiens) (P10635 whole entry, looked up): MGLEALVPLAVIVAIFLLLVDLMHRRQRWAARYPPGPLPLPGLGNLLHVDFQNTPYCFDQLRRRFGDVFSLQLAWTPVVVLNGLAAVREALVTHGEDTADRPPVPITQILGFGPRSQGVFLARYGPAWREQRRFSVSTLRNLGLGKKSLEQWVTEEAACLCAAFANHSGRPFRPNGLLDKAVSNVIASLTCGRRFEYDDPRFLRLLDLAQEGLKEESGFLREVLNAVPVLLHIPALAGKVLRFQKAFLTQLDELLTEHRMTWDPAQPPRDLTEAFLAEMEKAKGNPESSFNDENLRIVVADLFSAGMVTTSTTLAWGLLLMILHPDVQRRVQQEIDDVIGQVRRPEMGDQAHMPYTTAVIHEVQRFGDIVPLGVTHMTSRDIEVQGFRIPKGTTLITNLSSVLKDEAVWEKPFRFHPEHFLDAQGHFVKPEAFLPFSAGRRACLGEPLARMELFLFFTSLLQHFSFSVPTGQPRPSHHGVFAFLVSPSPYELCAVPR
Chain of Cytochrome P450 2C9 (Homo sapiens) (P11712 whole entry, looked up): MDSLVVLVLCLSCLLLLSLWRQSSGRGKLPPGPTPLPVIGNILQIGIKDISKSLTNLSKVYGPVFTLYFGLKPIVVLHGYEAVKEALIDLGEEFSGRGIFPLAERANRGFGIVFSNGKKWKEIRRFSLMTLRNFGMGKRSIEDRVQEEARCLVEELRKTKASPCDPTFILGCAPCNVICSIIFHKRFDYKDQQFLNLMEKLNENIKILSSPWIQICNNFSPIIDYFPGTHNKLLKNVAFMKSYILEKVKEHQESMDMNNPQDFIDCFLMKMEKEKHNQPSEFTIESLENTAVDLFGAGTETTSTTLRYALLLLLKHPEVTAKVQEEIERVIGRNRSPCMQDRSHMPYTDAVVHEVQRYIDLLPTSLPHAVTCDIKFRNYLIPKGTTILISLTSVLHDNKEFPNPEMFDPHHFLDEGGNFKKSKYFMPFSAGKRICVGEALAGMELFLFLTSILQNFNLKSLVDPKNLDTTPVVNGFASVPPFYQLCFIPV
Chain of Calcium and integrin-binding protein 1 (Homo sapiens) (Q99828 whole entry, looked up): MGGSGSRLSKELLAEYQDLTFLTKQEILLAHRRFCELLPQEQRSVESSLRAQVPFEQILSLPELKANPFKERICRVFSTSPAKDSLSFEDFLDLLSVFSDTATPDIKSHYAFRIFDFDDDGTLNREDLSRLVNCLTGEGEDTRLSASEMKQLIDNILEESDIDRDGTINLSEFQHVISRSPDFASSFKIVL

O=C1CCc2cc(OCCCCc3nnnn3C3CCCCC3)ccc2N1
inactive: [1] | [2]

Cc1ccccc1C(=O)Nc1ccc(C(=O)N2CCCC(O)c3cc(Cl)ccc32)c(C)c1 (stereo not drawn)
inactive: [1] | [3] | [2] | [4]

Cn1c(CCCC(=O)O)nc2cc(N(CCCl)CCCl)ccc21
not listed: [3] | [12] | [13] | [14]
inactive: all other assays above

CC1(C)S[C@@H]2[C@H](NC(=O)[C@H](N)c3ccccc3)C(=O)N2[C@H]1C(=O)O
inactive: [1] | [3] | [2] | [4]

CCC(C)(C)C(=O)O[C@H]1C[C@@H](C)C=C2C=C[C@H](C)[C@H](CC[C@@H]3C[C@@H](O)CC(=O)O3)[C@H]21
inactive: [1] | [3] | [4]

CCCCc1ncc(/C=C(\Cc2cccs2)C(=O)O)n1Cc1ccc(C(=O)O)cc1
inactive: [1] | [3] | [2] | [4]

CC(=O)CCCCn1c(=O)c2c(ncn2C)n(C)c1=O
inactive: [1] | [3] | [2] | [4]

Nc1ncn([C@@H]2O[C@H](CO)[C@@H](O)[C@H]2O)c(=O)n1
active: [12] 17.1 µM
inactive: [1] | [2]

O=C1N=C(O)CN1/N=C/c1ccc(-c2ccc([N+](=O)[O-])cc2)o1
inactive: [1] | [3] | [2] | [4]

CC(CN(C)C)CN1c2ccccc2CCc2ccccc21 (stereo not drawn)
inactive: [1] | [2] | [13] | [4]
active: [12] 7.64 µM

CC(CN1c2ccccc2Sc2ccccc21)N(C)C (stereo not drawn)
inactive: [1] | [2] | [13] | [4]
active: [14] 11.2 µM | [12] 13.6 µM

C[C@@H](O[C@H]1OCCN(Cc2n[nH]c(=O)[nH]2)[C@H]1c1ccc(F)cc1)c1cc(C(F)(F)F)cc(C(F)(F)F)c1
inactive: [1] | [2]

COc1cc2nc(N3CCN(C(=O)C4COc5ccccc5O4)CC3)nc(N)c2cc1OC (stereo not drawn)
inactive: [1] | [2] | [13] | [4]

COc1ccc(-c2cc(=S)ss2)cc1
inactive: [1] | [3] | [4]

CC(C)c1c(C(=O)Nc2ccccc2)c(-c2ccccc2)c(-c2ccc(F)cc2)n1CC[C@@H](O)C[C@@H](O)CC(=O)O
inactive: [1] | [3] | [4]

C[C@]12CC[C@@H]3c4ccc(O)cc4C[C@@H](CCCCCCCCCS(=O)CCCC(F)(F)C(F)(F)F)[C@H]3[C@@H]1CC[C@@H]2O (stereo partly drawn)
inactive: [1] | [3] | [2] | [4]

CCCC(=O)Nc1ccc(OCC(O)CNC(C)C)c(C(C)=O)c1 (stereo not drawn)
inactive: [1] | [3] | [2] | [4]

CN(C)CCC=C1c2ccccc2CCc2ccccc21
inactive: [1] | [2] | [13] | [4]

CCCN(CCc1cccs1)[C@H]1CCc2c(O)cccc2C1
inactive: [1] | [3] | [2] | [4]

CN(C)CCCN1c2ccccc2Sc2ccc(Cl)cc21
active: [14] 11.2 µM | [12] 12.1 µM
inactive: [1] | [2] | [4]

CCc1ccc(CCOc2ccc(CC3SC(=O)NC3=O)cc2)nc1 (stereo not drawn)
inactive: [1] | [2] | [4]

COc1cc2nc(N3CCN(C(=O)c4ccco4)CC3)nc(N)c2cc1OC
inactive: [1] | [3] | [4]

Nc1ccc(O)c(C(=O)O)c1
inactive: [1] | [3] | [2] | [4]

CN1CCC(=C2c3ccccc3C=Cc3ccccc32)CC1
active: [12] 8.57 µM
inactive: [1] | [2] | [13]

CCOc1ccccc1OCCN[C@H](C)Cc1ccc(OC)c(S(N)(=O)=O)c1
inactive: [1] | [3] | [2] | [4]

Clc1ccc(CCC(Cn2ccnc2)Sc2c(Cl)cccc2Cl)cc1 (stereo not drawn)
inactive: [1] | [2] | [5] | [7] | [8]
active: [10] 0.55 µM | [11] 0.0123 µM

O=C1[C@H](CC[C@H](O)c2ccc(F)cc2)[C@@H](c2ccc(O)cc2)N1c1ccc(F)cc1
inactive: [1] | [3] | [2] | [4]

CCCCS(=O)(=O)N[C@@H](Cc1ccc(OCCCCC2CCNCC2)cc1)C(=O)O
inactive: [1] | [3] | [2] | [4]

COC(=O)CCc1ccc(OCC(O)CNC(C)C)cc1 (stereo not drawn)
inactive: [1] | [3] | [2] | [4]

CCC(COC(=O)c1cc(OC)c(OC)c(OC)c1)(c1ccccc1)N(C)C (stereo not drawn)
active: [10] 0.389 µM | [11] 13.8 µM
inactive: [1] | [2] | [5] | [7] | [8] | [9] | [4]
